# Experimental data from ChEMBL document CHEMBL1157539, “Thousands of chemical starting points for antimalarial lead identification” (Nature, 2010).
# Key:
# Format in all cases: functional
# [1] = tested on: Plasmodium falciparum; assay: GSK_TCMDC: Inhibition of Plasmodium falciparum 3D7 in whole red blood cells, using parasite LDH activity as an index of growth. Test compounds present at 2uM
# [2] = tested on: Plasmodium falciparum; assay: GSK_TCMDC: Inhibition of Plasmodium falciparum Dd2 in whole red blood cells, using parasite LDH activity as an index of growth. Test compounds present at 2uM
# [3] = tested on: HepG2; assay: GSK_TCMDC: Percent inhibition of human HepG2 cell line. Test compounds present at 10uM.
Compound,Inhibition [1] [%],Inhibition [2] [%],Inhibition [3] [%]
CC1CN(Cc2cccc(-c3ccc(-c4nc5ccccc5[nH]4)cc3)c2)CC(C)O1.O=C(O)C(F)(F)F (stereo not drawn),90,88,37
CS(=O)(=O)O.FC(F)(F)COc1ccc(CCNCCCCNCCc2ccc(OCC(F)(F)F)c3ccccc23)c2ccccc12,99,70,100
Cc1cc(F)ccc1-c1nc(Nc2ccncc2)c2ccn(C)c2n1,89,8,9
CN(C)CCOc1cc(NC(=O)Nc2ccc3c(c2)CCCC3=O)ccc1I,94,31,29
Cc1cccc2nc(-c3ccc(-c4cccc(NC(=O)Nc5ccc(Cl)cc5)c4)s3)[nH]c12,100,52,25
NC(=O)c1ccccc1Nc1nc(Nc2ccc(N3CCOCC3)cc2)ncc1[N+](=O)[O-].O=C(O)C(F)(F)F,98,96,53
O=C(/C=C/c1ccc(C(F)(F)F)cc1)NCCCCCN1CCCN(C(=O)Nc2ccc(Cl)c(Cl)c2)CC1,100,17,89
CN1CCC(N2CCN(Cc3ccc(-c4ccc(-c5nc6cc(F)ccc6[nH]5)s4)cc3)CC2)CC1.O=C(O)C(F)(F)F,100,100,62
COc1ccc(-c2ccc(CNC(=O)c3ccc(Cl)cc3)c(F)c2)cc1CN1CCCN(C)CC1.O=C(O)C(F)(F)F,99,48,25
COc1ccc(-n2ccnc2SCC(=O)Nc2cc(C(F)(F)F)ccc2Cl)c(OC)c1,98,76,0
COc1ccccc1C1CCN(C2CCC(NC(=O)/C=C/c3cccc(Cl)c3F)CC2)CC1 (stereo not drawn),96,19,50
COc1ccc(N2C(N)=NC(N)=NC2(C)C)cc1.Cl,94,29,0
CCOC(=O)NC1=NC(C)(C)N(OCCCOc2cc(Cl)c(Cl)cc2Cl)C(NC(=O)OCC)=N1,91,97,63
CN(C)C1CCN(Cc2ccc(N3CCN(Cc4cccc5[nH]ccc45)CC3)nc2)CC1,80,17,11
COCCNCc1cccc(-c2ccccc2CN(C(=O)c2ccc3c(c2)OCO3)c2ccc(OC)cc2)c1.O=C(O)C(F)(F)F,90,46,6
O=C(CCc1cccnc1)Nc1cccc(-c2ccc(-c3nc4cc(C(F)(F)F)ccc4[nH]3)cc2)c1,93,0,38
O=C(Nc1ccc(C(=O)Oc2ccc(-c3ccccc3)cc2)cc1)N[C@@H](Cc1ccc(O)cc1)C(=O)NC1CCN(Cc2ccc(O)cc2)C1.O=C(O)C(F)(F)F (stereo partly drawn),94,60,0
COc1ccc(NC(=O)Nc2ccc(-c3ccncc3)c(C(F)(F)F)c2)cc1N1CCN(C)CC1,100,62,5
Cc1ccccc1C1CCN(C2CCC(NC(=O)/C=C/c3cccc(F)c3F)CC2)CC1 (stereo not drawn),89,45,57
CC(C)(C)OC(=O)C1CCCN(Cc2ccc(-c3cccc(-c4nc5ccccc5[nH]4)c3)cc2)C1.O=C(O)C(F)(F)F (stereo not drawn),93,27,37
CC(C)CNCc1cccc(-c2cccc(CNC3CCN(Cc4ccccc4)CC3)c2)c1.O=C(O)C(F)(F)F,100,99,32
COc1cc(NC(=O)c2cccc([N+](=O)[O-])c2)cc(S(=O)(=O)c2ccc(Cl)cc2)c1,88,23,0
CC(C)(C)c1ccc(NC(=O)N[C@@H]2CCN(c3ccnc4ccccc34)C2)cc1.Cl,100,96,23
CCOC(=O)C(C)(C)Oc1ccc(C(=C2CC(C)(C)CC(C)(C)C2)c2ccc(O)cc2)cc1,92,78,0
Cc1noc(C)c1-c1cccc(CNCc2cccc(-c3cccc(-c4nc5cccc(C)c5[nH]4)c3)c2)c1.O=C(O)C(F)(F)F,100,66,15
O=C1CC(C(=O)Nc2cccc(-c3cccc(-c4nc5ccccc5[nH]4)c3)c2)c2ccccc2N1 (stereo not drawn),84,32,0
